Bioassay records deposited in PubChem by National Center for Advancing Translational Sciences (NCATS).
D1 ag = Allosteric Agonists of the Human D1 Dopamine Receptor: qHTS; HEK293 T-REx D1 cells, calcium flux, agonist mode; activation, % at 2 µM; actives 1% (n = 360,000); AID 504660, 2011; in the data active means activation above about 30%; further: 0% is about no effect
Target sequence (P21728 whole entry, looked up): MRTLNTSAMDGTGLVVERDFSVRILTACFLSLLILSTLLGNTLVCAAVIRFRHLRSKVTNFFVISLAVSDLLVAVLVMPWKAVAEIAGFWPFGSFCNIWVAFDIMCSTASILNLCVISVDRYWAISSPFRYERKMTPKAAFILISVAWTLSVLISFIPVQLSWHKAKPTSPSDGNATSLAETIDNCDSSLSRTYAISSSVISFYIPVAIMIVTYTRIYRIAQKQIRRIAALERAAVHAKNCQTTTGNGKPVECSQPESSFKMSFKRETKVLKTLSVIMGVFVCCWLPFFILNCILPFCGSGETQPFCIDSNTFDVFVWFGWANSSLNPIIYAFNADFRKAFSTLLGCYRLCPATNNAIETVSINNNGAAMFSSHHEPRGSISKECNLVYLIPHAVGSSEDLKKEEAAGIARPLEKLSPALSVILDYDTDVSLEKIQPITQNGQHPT
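Agonism was scored from calcium flux recorded over 180 s (1 read/s) after pintool compound addition, following a 10-cycle baseline. Cells were inducible force-coupled HEK293 TREx D1, plated overnight at 30 C and loaded with no-wash calcium dye.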
D3 antag = qHTS of D3 Dopamine Receptor Antagonist: qHTS; D(3) dopamine receptor (Homo sapiens), P35462; D3R cells, DiscoveRx beta-arrestin luminescence, antagonist mode; stronger effect = lower value; max response, negative = inhibition, %; actives 2.5% (n = 360,000); AID 652054, 2013; in the data active means max response below about -50%; inconclusive means no clear call, values can overlap the other calls; further: on the % scale 0 is the no-effect control and ±100 the full control effect
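Cells plated overnight at 1500 cells/well, then exposed to library compounds with dopamine controls for 90 minutes at 37 degrees C. DiscoveRx reagent added for 30–60 minutes at room temperature; luminescence read, quantitative HTS format.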
D1 antagonist = Antagonist of Human D 1 Dopamine Receptor: qHTS; D(1A) dopamine receptor (Homo sapiens), P21728; HEK293 TREx D1 cells, calcium flux, dopamine EC80; stronger effect = lower value; activity change, negative = inhibition, % at 10 µM; actives 3.2% (n = 360,000); AID 504652, 2011; in the data active means activity change below about -30%; further: on the % scale 0 is the no-effect control and ±100 the full control effect
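Tetracycline-induced HEK293 Trex D1 cells, force-coupled to calcium, dye-loaded; compounds added and read 180 s, then EC80 dopamine added and calcium flux tracked kinetically another 180 s.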
DRD3 agonist = qHTS of D3 Dopamine Receptor Agonist: qHTS | D(3) dopamine receptor (Homo sapiens), P35462 | D3R DiscoveRx beta-arrestin cells, luminescence, 90 min | max activation, % | actives 0.58% (n = 410,000) | AID 652048, 2013; in the data active means max activation above about 30%; further: 0% is about no effect
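Cells at 1500/well, incubated overnight, then treated with pinned compounds (dopamine as control) for 90 min at 37 degrees C. DiscoveRx reagent added for 30 - 60 minutes at room temperature; luminescence read.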
BCR signal inh = qHTS Assay to Find Inhibitors of Chronic Active B-Cell Receptor Signaling; ABC-DLBCL IkBa-CBG/CBR reporter, luminescence ratio, 4 h; Potency, µM (titrated, usually from 46.1 µM), without a hit: top-dose activity change, negative = inhibition, hits mostly inhibitors; actives 0.05% (n = 340,000); active means well fitted inhibition curve with a large enough effect in the signal ratio, with a control signal flat, not every such curve was filed as active; inconclusive means small, poorly fitted or top-dose-only effect, or effect the other way, or a change in a side signal; the % refers to the signal ratio;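 further: potency means the concentration at half of the fitted maximal effect; plate controls were basal doxycycline-induced cells for no effect and cells given 10 µM MG132 for full effect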
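TMD8 human ABC-DLBCL cells with doxycycline-inducible IκBα–green luciferase fusion and unfused red luciferase, in 0.5% FBS medium; compounds up to 46 uM, 4 h at 37C. Green/red luminescence ratio, filter-overlap corrected, fitted to concentration-response curves.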
D1 potentiator = Potentiators of Human D1 Dopamine Receptor: qHTS | actives 0.036% (n = 360,000) | HEK293 TREx D1 cells, calcium flux, dopamine EC20 potentiation | AID 504651, 2011 | D(1A) dopamine receptor (Homo sapiens), P21728 | potentiation, % at 10 µM; in the data active means potentiation above about 30%; further: 0% is about no effect
The depositor's hits bear a star. Hits are enriched below; roughly 6% of the tested compounds scored in any of these assays.

Screening CCOC(=O)CSc1nnc(NCC(=O)OC)c(=O)[nH]1 returned D1 ag -2.5, D3 antag -56.4*, D1 antagonist -1.6, DRD3 agonist -14.2, BCR signal inh inconclusive and D1 potentiator -2.1.
Screening Cc1ccc2c(c1)CO[C@@]21O[C@H](CCO)C[C@H](O)[C@H]1O returned D3 antag inconclusive and DRD3 agonist 1.3.
COc1ccccc1NC(=O)C(=O)Nc1ccccn1 was read as D1 ag 7.0, D3 antag -83.6*, D1 antagonist 11.1, DRD3 agonist -4.2, BCR signal inh inconclusive and D1 potentiator 0.3.
Screening CN1CCN(C2Cc3ccc(F)cc3Sc3cc(F)c(Cl)cc32)CC1 (centres undefined) returned D3 antag -105.4* and DRD3 agonist -20.6.
`O=C(Cc1csc(NC(=O)Nc2cccc(Cl)c2)n1)NCc1ccccn1` gave D1 ag 7.4, D3 antag -8.3, D1 antagonist -31.4*, DRD3 agonist -14.7, BCR signal inh inconclusive and D1 potentiator -5.2.
CC(C)(C)c1ccc(C(=O)NCC(=O)OC(C(=O)Nc2cc(C(F)(F)F)ccc2Cl)c2ccccc2)cc1 (centres undefined) was read as D1 ag 2.5, D1 antagonist -11.1 and D1 potentiator 12.2.
Screening Cc1cc(Cl)ccc1OCC(=O)Nc1c(C(=O)c2ccccc2)oc2ccccc12 returned D1 ag 0.9, D1 antagonist -9.6, DRD3 agonist -7.5 and D1 potentiator 3.0.
Screening CCCCCOc1ccccc1CN1C(=O)C(=O)c2cc(C)ccc21 returned D1 ag 4.0, D1 antagonist 8.2, DRD3 agonist -16.5 and D1 potentiator -2.8.
For O=C(CN(C(=O)CCC(=O)Nc1ccccn1)c1cccc(F)c1)NCc1ccc2c(c1)OCO2 the results were D1 ag 5.7, D3 antag -7.6, D1 antagonist -11.7, DRD3 agonist 9.4 and BCR signal inh 1.3%.
`CSC1=NSC2=NC(=O)/C(=C\c3ccc(OC(=O)c4ccco4)cc3)C(=N)N12` gave D1 ag 4.0, D3 antag -7.7, D1 antagonist -9.9, DRD3 agonist 21.7, BCR signal inh inconclusive and D1 potentiator -6.5.
Screening O=C(CSc1ncn[nH]1)Nc1cccc(S(=O)(=O)N2CCCCCC2)c1 returned D1 ag 9.1, D3 antag 0.0, D1 antagonist -35.7*, DRD3 agonist 0.1, BCR signal inh -9.9% and D1 potentiator -6.3.
`COCCNC(=O)c1ccc2c(=O)n(CCc3ccccc3)c(SCC(=O)CC(=O)OC)nc2c1` gave D1 ag 0.6, D1 antagonist -34.5*, DRD3 agonist 6.8 and D1 potentiator -5.1.
CCOc1ccccc1-c1cncc(NC)n1 was read as D3 antag -2.4 and DRD3 agonist -4.2.
For Cc1cc(/C=N/NC(N)=S)c(C)n1-c1ccc(Cl)cc1 the results were D1 ag 4.7, D3 antag -57.6*, D1 antagonist -51.8*, DRD3 agonist -10.9, BCR signal inh inconclusive and D1 potentiator -5.0.
`CC(=O)c1ccc(N2CCN(C(=O)c3ccco3)CC2)c(F)c1` gave D1 ag 20.0, D3 antag -0.1, D1 antagonist 3.3, DRD3 agonist -1.0, BCR signal inh 0.8% and D1 potentiator -1.8.
For Cc1cc(C)c(NC(=O)C(=O)NCCc2csc(-c3ccc(F)cc3)n2)c(C)c1 the results were D1 ag 2.0, D1 antagonist -2.5, DRD3 agonist 5.8 and D1 potentiator 0.6.
`Cc1nn(-c2ccccc2)c(/N=C/c2ccc(O)cc2)c1-c1ccccc1` gave D1 ag 0.6, D3 antag 15.9, D1 antagonist -43.7*, DRD3 agonist 3.8, BCR signal inh inconclusive and D1 potentiator -8.5.
For CCCNC(=O)C1CC(c2cccc(F)c2)=NO1 (centres undefined) the results were D1 ag 6.7, D3 antag 1.1, D1 antagonist -11.3, DRD3 agonist -8.7, BCR signal inh inconclusive and D1 potentiator -2.4.
Cc1noc(NS(=O)(=O)c2ccc(N/C=C\C(=O)c3cccc4ccccc34)cc2)c1C was read as D1 ag 43.0*, D3 antag -2.7, D1 antagonist 19.5, DRD3 agonist 10.3, BCR signal inh inconclusive and D1 potentiator -0.6.
O=C(NCc1ccco1)c1ccccc1-c1nc(-c2ccc(F)cc2)no1 was read as D1 ag -0.3, D3 antag 8.2, D1 antagonist -45.4*, DRD3 agonist -0.3, BCR signal inh -4.6% and D1 potentiator 2.5.
Screening O=C(NCCCc1ccccc1)C1CCC(=O)N(Cc2ccc(Cl)cc2)C1 (centres undefined) returned D1 ag 6.0, D3 antag 0.0, D1 antagonist -41.5*, DRD3 agonist -19.3, BCR signal inh 3.4% and D1 potentiator -2.8.
O=C(NC(=S)NNC(=O)c1ccccc1O)c1cccs1 was read as D1 ag 2.1, D3 antag 0.9, D1 antagonist 19.8, DRD3 agonist 37.0*, BCR signal inh inconclusive and D1 potentiator -5.2.
`O=C(NCc1nnnn1-c1ccc(Cl)cc1)C(=O)c1c[nH]c2ccccc12` gave D3 antag -17.0 and DRD3 agonist -7.8.
`CCCCOc1ccc(C(=O)N2CCCC2C(=O)O)cc1` (centres undefined) gave D1 ag -1.4, D3 antag 0.0, D1 antagonist -7.4, DRD3 agonist -0.6, BCR signal inh 1.6% and D1 potentiator -3.5.
